SENP8 block-1 – SENP8 protease inhibition | Q96LD8 | hit rate 1.2% among 330,000 | inhibition, % at 10 µM | AID 2540 | purified SENP8, Z-RLRGG-aminoluciferin cleavage, luminescence; in the data active = inhibition above about 50%
Target sequence (Q96LD8 whole entry, looked up): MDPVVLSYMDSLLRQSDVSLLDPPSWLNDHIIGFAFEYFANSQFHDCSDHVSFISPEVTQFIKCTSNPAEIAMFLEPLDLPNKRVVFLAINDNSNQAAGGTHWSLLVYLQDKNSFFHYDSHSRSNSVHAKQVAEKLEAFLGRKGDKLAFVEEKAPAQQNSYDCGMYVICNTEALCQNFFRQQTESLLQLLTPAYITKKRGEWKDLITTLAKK
SENP7 block – SENP7 protease inhibition; Q9BQF6; recombinant SENP7, Z-RLRGG-aminoluciferin luminescence, 40 min; inhibition, % at 5 µM; hit rate 1.5% among 330,000; AID 434973;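 active = inhibition above about 50% at the single test dose, limit read from the data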;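 also: plate controls were DMSO with enzyme for no effect and no enzyme buffer wells for full effect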
Target sequence (Q9BQF6 706-1050 limits assumed): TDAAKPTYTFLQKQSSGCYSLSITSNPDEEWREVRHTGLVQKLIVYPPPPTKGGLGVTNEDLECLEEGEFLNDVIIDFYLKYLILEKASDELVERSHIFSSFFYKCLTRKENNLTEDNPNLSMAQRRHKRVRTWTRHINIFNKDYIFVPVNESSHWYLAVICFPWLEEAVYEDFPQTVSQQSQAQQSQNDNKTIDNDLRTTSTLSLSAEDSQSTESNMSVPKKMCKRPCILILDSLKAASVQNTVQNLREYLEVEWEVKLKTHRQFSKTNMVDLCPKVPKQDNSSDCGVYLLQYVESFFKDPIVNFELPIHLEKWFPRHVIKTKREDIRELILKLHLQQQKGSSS
SENP8 block-2 – inhibitors of human SENP8 protease | recombinant SENP8, Nedd8 substrate fluorescence | inhibition, % at 20 µM | hit rate 0.64% among 360,000 | AID 602440; in the data active = inhibition mostly above about 40%, no sharp cut-off; inactive = mostly below about 27%
HSP90 refold inh – blocks HSP90-mediated luciferase refolding in reticulocyte lysate | Rabbit reticulocyte lysate, luciferase refolding luminescence, 3 h | inhibition, % at 5.6 µM | hit rate 0.91% among 290,000;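 active = inhibition above the screen-wide mean plus 3 SD, computed separately per campaign, cut at about 16% in these data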;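 also: 0% = DMSO wells and 100% = 60 µM geldanamycin wells; inhibitors lower the luminescence because luciferase stays unfolded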
SENP6 inh – blocks the human protease SENP6. Recombinant SENP6 catalytic domain, aminoluciferin luminescence. hit rate 1.8% among 330,000. AID 2599. Q9GZR1. inhibition, % at 10 µM;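 active = inhibition above about 50% at the single tested dose, limit read from the data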;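 also: plate controls were DMSO wells with enzyme for no effect and DMSO wells lacking enzyme for full effect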
HSP90 inh confirm – confirmation of HSP90 inhibitors | shares compounds with HSP90 refold inh | rabbit reticulocyte lysate, luciferase refolding luminescence, 3 h | inhibition, % at 5.9 µM | hit rate 64% among 2,300 | AID 1846; in the data active = inhibition above about 18%;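 also: 0% = vehicle wells and 100% = reference inhibitor wells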
luciferase ctr – firefly luciferase inhibition, HSP90 counter-screen. AID 1847. hit rate 48% among 2,300. purified native firefly luciferase, luminescence. shares compounds with HSP90 refold inh. inhibition, % at 5.9 µM;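 active = inhibition above the mean inhibition of all tested sample wells plus 3 SD, cut at about 10% in these data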;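 also: 0% = DMSO with luciferase and 100% = wells lacking luciferase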
* = called active by the depositor; nt = not tested or not shown; ! = repeats disagree. Most compounds without a hit are left out; they make up all but 2.7% or so of the library.

SMILES	SENP8 block-1	SENP7 block	SENP8 block-2	HSP90 refold inh	SENP6 inh	HSP90 inh confirm	luciferase ctr
CC(Sc1ccccn1)C(=O)NC1CCCC1 (stereo not drawn)	2	2	22	nt	-21	nt	nt
CCOC(=O)c1cn[nH]c1NC(=S)Nc1ccc(OC)cc1	-3	-19	15	65*	-7	65*	62*
Cc1cc(NC(=O)NC(=O)c2ccc(F)cc2F)n[nH]1	-6	-2	14	23*	-25	39*	26*
CCOC(=O)c1csc(NC(=O)c2cc3ccccc3o2)n1	-6	1	-38	58*	-12	88*	-29
COCC(=O)Nc1ccc(N2CCN(c3ccccc3)CC2)c(F)c1	-9	10	10	27*	0	-7	-13
COc1cc(C2C3=C(COC3=O)Oc3cc4c(cc32)OCO4)cc(OC)c1O (stereo not drawn)	nt	nt	7	nt	nt	nt	nt
COC(=O)c1ccccc1OCCCOc1ccc(C=O)cc1OC	5	1	1	60*	7	70*	-10
O=C(O)c1ccc(NNC(=S)Nc2cc(C(F)(F)F)ccc2Cl)cc1	-3	-8	10	61*	5	54*	53*
CCC(C)c1ccc(OCc2ccc(C(=O)OC)o2)cc1 (stereo not drawn)	26	-3	-5	26*	27	65*	-22
CCN(CC)c1cc(Cl)c2nonc2c1N	17	10	37	1	44	nt	nt
O=C(Cn1nnc(-c2cccs2)n1)NCc1ccccc1	3	1	6	56*	-1	-3	-9
O=C(NCc1ccccc1)C1=C[C@H](c2ccccc2)C[C@H](OCc2ccc(CO)cc2)O1	1	-5	-16	nt	7	nt	nt
O=C(Nc1ccc2nn(-c3ccccc3)nc2c1)c1cccnc1	-13	2	-138	-3	-22	nt	nt
O=C(Nc1ccc(N2CCOCC2)cc1N1CCOCC1)c1cccc([N+](=O)[O-])c1	2	1	25	-2	-3	nt	nt
CCOc1ccc(OCc2ccc(C(=O)NCc3ccncc3)o2)cc1	-5	-5	3	18*	-13	19*	-4
COC(=O)c1sccc1NC(=O)c1ccc2c(c1)OCO2	-24	6	-60	3	-5	nt	nt
COc1ccc2cnn(CCOc3ccccc3)c(=O)c2c1OC	-12	10	-36	21*	7	32*	20*
Cc1ccc(C(=O)/C=C/c2ccc3ncccc3c2)cc1	-17	-12	6	-3	-10	nt	nt
CCC(=O)Nc1cccc2cccnc12	0	-11	8	-3	3	nt	nt
CS(=O)(=O)N1CCC(Oc2cccc(C(=O)NCCCC3CCCC3)c2)CC1	-2	6	9	29*	10	-7	-11
Cc1ccc(C(=O)OCc2nnc(-c3ccccc3)o2)s1	-4	1	13	nt	-2	nt	nt
c1ccc(-n2cnc3cc(NCc4cccs4)ccc32)cc1	-13	-2	-254	51*	16	63*	61*
Cc1cccc(NC(=O)CSc2nc3ccc(NC(=O)CSc4nnnn4-c4ccccc4)cc3s2)c1C	-6	-6	nt	55*	-12	22*	-9
CN=c1scc(-c2ccccc2F)n1/N=C/c1ccc(O)c(O)c1O	nt	nt	43*	22*	nt	92*	89*
COc1ccc(O)c(C(=O)CC(=O)c2ccc(F)cc2)c1	25	10	-223	21*	25	21*	-4
SMILES	SENP8 block-1	SENP7 block	SENP8 block-2	HSP90 refold inh	SENP6 inh	HSP90 inh confirm	luciferase ctr
Cn1c(=O)c2c(SCC(=O)N3CCCC3)nc(CC(C)(C)C)nc2n(C)c1=O	2	2	-2	0	3	nt	nt
CCN1CCN(Cc2ccc(NC(=O)c3ccc(C)c(NC(=O)c4cccc(-c5cn[nH]c(=O)c5)c4)c3)cc2C(F)(F)F)CC1	0	2	-26	20*	-21	19*	-8
CCOC(=O)c1cnc(Nc2ccc(OCC)cc2)nc1C	-4	19	-26	0	33	nt	nt
c1cc2c3c(cccc3c1)NC(c1ccc3c(c1)OCO3)N2	0	4	11	6	20	nt	nt
CC1Oc2ccccc2C=C1/C=N/Nc1ccc(C(=O)O)cc1 (stereo not drawn)	96*	89*	-276	34*	96*	41*	25*
Cn1c(SCC(=O)Nc2ccccc2O)nnc1-c1ccco1	4	1	3	-2	5	nt	nt
Cc1csc(NC(=O)c2cnc3ccccc3n2)n1	2	12	4	43*	20	53*	40*
CCOC(=O)c1c(-c2ccc(C)o2)csc1NC(=S)NC(=O)c1ccccc1Br	-5	-7	14	21*	-4	5	-6
CCc1ccc(-c2nc(CSCC(=O)NCc3ccco3)c(C)o2)cc1	nt	nt	4	19*	nt	31*	-20
COc1ccc2c(c1)oc(=O)c1ccccc12	2	-9	-1	2	-5	nt	nt
Cn1c(=O)[nH]c(=O)c2c1nc(Br)n2CC(O)COCc1ccccc1 (stereo not drawn)	1	13	5	17*	-13	0	-1
Cc1onc(-c2ccccc2Cl)c1C(=O)N1CCN(C(=O)c2ccco2)CC1	-1	6	20	27*	-33	-6	-13
Cc1ccc2c(c1)C(c1ccccc1)N(C(=O)c1c(F)cccc1Cl)CC(=O)N2 (stereo not drawn)	-9	-9	12	17*	5	4	-4
S=C(Nc1cccnc1)Nc1ccccc1Br	-3	0	20	26*	6	-10	-11
CCc1ccc(NC(=O)c2noc3c2CCc2ccccc2-3)cc1	-27	17	27	2	-50	nt	nt
C=CCn1c(C)nnc1SCC(=O)NC1CCCCC1	-2	-2	1	1	-6	nt	nt
CC(C)(C)c1ccc(OCc2ccc(C(=O)Nc3cccnc3)o2)cc1	17	-9	25	26*	11	23*	-6
O=C1C(Cl)=C(NCCc2ccccc2)C(=O)c2ccccc21	nt	nt	-82	nt	nt	nt	nt
COc1cc(C(=O)NC(=S)NC(C)C)cc(OC)c1OC	-10	-12	21	-7	-33	nt	nt
CC(C)(C)CC(=O)N[C@@H](Cc1ccccc1)c1nc2ccccc2[nH]1	-3	-3	7	-3	2	nt	nt
C/C(=N\Nc1ccc(C(=O)O)cc1)c1ccc(Cl)s1	16	1	-24	22*	40	29*	22*
Cc1ccc2nsnc2c1NC(=O)c1ccc([N+](=O)[O-])cc1	-4	-7	21	0	5	nt	nt
O=[N+]([O-])c1ccccc1NC(=S)N/N=C/c1ccc(O)c(O)c1	17	13	5	43*	8	2	-21
C=CCOc1c(CNc2cccc(C(=O)O)c2)cccc1OC	8	-17	-411	45*	12	53*	-18
CC(C)S(=O)(=O)C1=NSC2=NC(=O)/C(=C\c3ccc(-c4cccc(C(=O)O)c4)o3)C(=N)N21	nt	nt	-44	27*	nt	-1	-11
COc1ccc(NC(=O)COC(C)=O)cc1OC	12	7	26	-1	3	nt	nt
COc1ccc(-c2nn(-c3ccccc3)cc2/C=N/n2cnnc2)cc1OC	4	5	-322	4	16	nt	nt
